Laboratory results from PubChem BioAssay (NCI).
This is part of a sample that, as a whole, favours compounds with a hit. Of some 83,000 tested, about 20% had one in any assay.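 Results are percent growth after 48 hours of single-concentration exposure. 100 means growth as in untreated cells, lower positive values show inhibition; negative values down to -100 show cell death.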 Active and inactive are the calls of the source. The calls were made as follows: active = growth percent below 10; inactive = the rest.

How the values were obtained:
Experiment in all cases: NCI-60 one-dose screen, 48 h (100 = growth as untreated, 0 = no growth, -100 = all killed)
Settings in all cases: 10 µM unless noted
NCI-H23 lung = test system: NCI-H23 lung
NCI-H322M lung = test system: NCI-H322M lung
HOP-62 NSCLC = test system: HOP-62 NSCLC
NCI-H460 lung = test system: NCI-H460 lung
HOP-92 NSCLC = test system: HOP-92 NSCLC
NCI-H522 lung = test system: NCI-H522 lung
A549/ATCC NSCLC = test system: A549/ATCC NSCLC
786-0 renal = test system: 786-0 renal
DU-145 prostate = test system: DU-145 prostate
K-562 leukemia = test system: K-562 leukemia
MALME-3M melanoma = test system: MALME-3M melanoma
MDA-MB-231 breast = test system: MDA-MB-231 breast
RXF 393 renal = test system: RXF 393 renal
SF-268 CNS = test system: SF-268 CNS
SF-295 CNS = test system: SF-295 CNS
SF-539 CNS = test system: SF-539 CNS
UACC-257 melanoma = test system: UACC-257 melanoma
M14 melanoma = test system: M14 melanoma
HCT-15 colon = test system: HCT-15 colon
COLO 205 colon = test system: COLO 205 colon

Measured: growth

COc1cc(/C=C2\CN(C)C/C(=C\c3cc(CN4CCCCC4)c(O)c(OC)c3)C2=O)cc(CN2CCCCC2)c1O
active: NCI-H460 lung 0.801% | DU-145 prostate 1.15% | MDA-MB-231 breast 7.14%
inactive: NCI-H23 lung 34.2% | NCI-H322M lung 43.1% | HOP-62 NSCLC 65% | HOP-92 NSCLC 51% | NCI-H522 lung 39.8% | A549/ATCC NSCLC 45.7% | 786-0 renal 50.1% | K-562 leukemia 10.2% | MALME-3M melanoma 84.6% | RXF 393 renal 29.7% | SF-268 CNS 41% | SF-295 CNS 91.7% | SF-539 CNS 48.6% | UACC-257 melanoma 76.9% | M14 melanoma 70.3% | HCT-15 colon 18.6%

O=C(/C=C/c1ccc(F)cc1)c1ccc(Nc2nc(NCCO)nc(Nc3ccc(Cl)cc3)n2)cc1
inactive: NCI-H23 lung 89.1% | NCI-H322M lung 93.1% | HOP-62 NSCLC 80.8% | NCI-H460 lung 61.6% | HOP-92 NSCLC 87.8% | NCI-H522 lung 81.1% | A549/ATCC NSCLC 51.1% | 786-0 renal 69.8% | DU-145 prostate 84.6% | K-562 leukemia 45.4% | MALME-3M melanoma 96.6% | MDA-MB-231 breast 71.9% | RXF 393 renal 51.2% | SF-268 CNS 71.9% | SF-295 CNS 91% | SF-539 CNS 74.4% | UACC-257 melanoma 99.5% | M14 melanoma 83.3% | HCT-15 colon 26.7%

CC(C)CCOc1ccc(-c2n[nH]c(C(F)(F)F)c2-c2cncc(C#N)c2)c(O)c1
inactive: NCI-H322M lung 12.4% | 786-0 renal 17.1% | DU-145 prostate 18% | SF-268 CNS 21.9% | SF-539 CNS 25.2% | M14 melanoma 22.5% | HCT-15 colon 12%
active: NCI-H23 lung -0.157% | HOP-62 NSCLC 5.79% | NCI-H460 lung 3.48% | HOP-92 NSCLC -27.9% | NCI-H522 lung -6.89% | MALME-3M melanoma -0.801% | MDA-MB-231 breast 1.43% | SF-295 CNS 0.826% | UACC-257 melanoma -14%

O=c1c2cc(F)ccc2sc2c(NCCN3CCCC3)nc3ccccc3c12
active: K-562 leukemia -43.2%
inactive: NCI-H23 lung 77.1% | NCI-H322M lung 69% | HOP-62 NSCLC 67.6% | NCI-H460 lung 12.3% | HOP-92 NSCLC 27.5% | NCI-H522 lung 63.8% | 786-0 renal 55.6% | DU-145 prostate 45.8% | MALME-3M melanoma 83% | MDA-MB-231 breast 30.8% | RXF 393 renal 38.3% | SF-268 CNS 47% | SF-295 CNS 85.6% | SF-539 CNS 61.8% | UACC-257 melanoma 92% | M14 melanoma 15.1% | HCT-15 colon 27.6%

CNC(=O)c1cc(Oc2ccc(CC(=O)Nc3cc(C(C)(C)C)cn3C)cc2)ccn1
inactive: NCI-H23 lung 50.2% | NCI-H322M lung 93% | HOP-62 NSCLC 56% | NCI-H460 lung 74.8% | HOP-92 NSCLC 84% | NCI-H522 lung 75.1% | 786-0 renal 89.7% | DU-145 prostate 93.9% | K-562 leukemia 35.5% | MALME-3M melanoma 50.6% | MDA-MB-231 breast 67.8% | RXF 393 renal 105% | SF-268 CNS 86.4% | SF-295 CNS 45.4% | SF-539 CNS 68.3% | UACC-257 melanoma 56.5% | M14 melanoma 84.7% | HCT-15 colon 93.8%

COC(=O)/C(CCC=C(C)C)=C1\[C@@H](OC(C)=O)C[C@@]2(C)[C@H]1C[C@@H](O)[C@H]1[C@@]3(C)CC[C@H](NCCO)[C@@H](C)[C@@H]3CC[C@@]12C
inactive: NCI-H23 lung 97.7% | NCI-H322M lung 101% | HOP-62 NSCLC 106% | NCI-H460 lung 105% | HOP-92 NSCLC 93.6% | NCI-H522 lung 99.9% | 786-0 renal 98.7% | COLO 205 colon 103% | DU-145 prostate 104% | K-562 leukemia 94.8% | MALME-3M melanoma 93% | MDA-MB-231 breast 106% | RXF 393 renal 109% | SF-268 CNS 104% | SF-295 CNS 101% | SF-539 CNS 101% | UACC-257 melanoma 107% | M14 melanoma 94.2% | HCT-15 colon 103%

C=CCN1C(=O)/C(=c2\sc3n(c2=O)NC2C(N=3)N(CC)C(=O)N2CC)c2ccccc21 (configuration not stated)
inactive: NCI-H23 lung 43.7% | NCI-H322M lung 57% | HOP-62 NSCLC 62.7% | NCI-H460 lung 15% | HOP-92 NSCLC 108% | NCI-H522 lung 25.9% | 786-0 renal 57.5% | DU-145 prostate 26% | K-562 leukemia 11.3% | MALME-3M melanoma 67.6% | MDA-MB-231 breast 38.4% | RXF 393 renal 13.7% | SF-268 CNS 59.7% | SF-295 CNS 37.3% | UACC-257 melanoma 82.4% | M14 melanoma 16.5% | HCT-15 colon 25%
active: SF-539 CNS -5.16%

Cc1ccc2sc3c(NCCCNCCO)nc4ccccc4c3c(=O)c2c1
active: NCI-H460 lung -81.6% | DU-145 prostate 4.48% | K-562 leukemia -48.5% | M14 melanoma -44.3% | HCT-15 colon -8.68%
inactive: NCI-H23 lung 75.2% | NCI-H322M lung 73.1% | HOP-62 NSCLC 50.9% | HOP-92 NSCLC 35.3% | NCI-H522 lung 27.2% | 786-0 renal 54% | MALME-3M melanoma 85% | MDA-MB-231 breast 23.8% | RXF 393 renal 44.5% | SF-268 CNS 47.7% | SF-295 CNS 84.2% | SF-539 CNS 78.6% | UACC-257 melanoma 72.7%

O=C1c2ccc3c4c(ccc(c24)C(=O)N1CCCCO)C(=O)N(CCCCO)C3=O
active: NCI-H522 lung -13.4% | K-562 leukemia 4.34% | MALME-3M melanoma -7.29% | UACC-257 melanoma -61%
inactive: NCI-H23 lung 80.5% | NCI-H322M lung 90.9% | HOP-62 NSCLC 83.9% | NCI-H460 lung 89.6% | HOP-92 NSCLC 16% | A549/ATCC NSCLC 45.6% | 786-0 renal 67.8% | MDA-MB-231 breast 64.6% | RXF 393 renal 15.1% | SF-268 CNS 81.3% | SF-295 CNS 46.8% | SF-539 CNS 68.3% | M14 melanoma 23.2% | HCT-15 colon 48.5%

Clc1ccc(Nc2scc3[n+]2CCC3)cc1
inactive: NCI-H23 lung 92.7% | NCI-H322M lung 101% | HOP-62 NSCLC 99.8% | NCI-H460 lung 102% | HOP-92 NSCLC 81% | NCI-H522 lung 93.5% | A549/ATCC NSCLC 92.4% | 786-0 renal 94.9% | DU-145 prostate 101% | MALME-3M melanoma 95.9% | MDA-MB-231 breast 95.9% | SF-268 CNS 93.2% | SF-295 CNS 94.5% | SF-539 CNS 97.1% | UACC-257 melanoma 94% | M14 melanoma 103% | HCT-15 colon 93.4%

Cc1cc(OC(=O)c2ccc([N+](=O)[O-])cc2)nc2[nH]c(=O)sc12
inactive: NCI-H23 lung 103% | NCI-H322M lung 110% | HOP-62 NSCLC 111% | NCI-H460 lung 105% | HOP-92 NSCLC 105% | NCI-H522 lung 96.8% | 786-0 renal 104% | COLO 205 colon 116% | DU-145 prostate 111% | K-562 leukemia 102% | MALME-3M melanoma 107% | MDA-MB-231 breast 103% | RXF 393 renal 108% | SF-268 CNS 97.5% | SF-295 CNS 103% | SF-539 CNS 98.5% | UACC-257 melanoma 104% | M14 melanoma 102% | HCT-15 colon 103%

O=C1N=c2ccccc2=C1c1sc(=Nc2ccccc2)n(Nc2ccccc2)c1O
inactive: NCI-H23 lung 102% | NCI-H322M lung 107% | HOP-62 NSCLC 100% | NCI-H460 lung 101% | HOP-92 NSCLC 102% | NCI-H522 lung 90.9% | 786-0 renal 101% | COLO 205 colon 116% | DU-145 prostate 115% | K-562 leukemia 94.4% | MALME-3M melanoma 108% | MDA-MB-231 breast 95.1% | RXF 393 renal 107% | SF-268 CNS 99.5% | SF-295 CNS 102% | SF-539 CNS 104% | UACC-257 melanoma 106% | M14 melanoma 99.7% | HCT-15 colon 102%

NNC(=O)CNC(=O)Nc1n[nH]c(=S)s1
inactive: NCI-H23 lung 100% | NCI-H322M lung 103% | HOP-62 NSCLC 100% | NCI-H460 lung 105% | HOP-92 NSCLC 91.7% | NCI-H522 lung 88.7% | 786-0 renal 103% | COLO 205 colon 107% | DU-145 prostate 107% | K-562 leukemia 90.3% | MALME-3M melanoma 87% | MDA-MB-231 breast 112% | RXF 393 renal 124% | SF-268 CNS 107% | SF-295 CNS 94% | SF-539 CNS 109% | UACC-257 melanoma 99.9% | M14 melanoma 93.5% | HCT-15 colon 109%

COc1cc(C2C(C#N)=C(N)OC3=C2C(=O)c2ccccc2C3=O)cc(OC)c1OC (configuration not stated)
active: HOP-62 NSCLC 7.45% | NCI-H460 lung 9.57% | NCI-H522 lung -18.6% | SF-539 CNS -19.6%
inactive: NCI-H23 lung 31.4% | NCI-H322M lung 48.1% | HOP-92 NSCLC 80.6% | A549/ATCC NSCLC 41% | 786-0 renal 35.6% | DU-145 prostate 25.1% | MALME-3M melanoma 47.8% | MDA-MB-231 breast 36.4% | SF-268 CNS 39.5% | SF-295 CNS 23.2% | UACC-257 melanoma 50.5% | M14 melanoma 12.3% | HCT-15 colon 20.1%

CCCCc1ccc(NS(=O)(=O)c2cc3c4c(c2)CCN4C(=O)CC3)cc1
active: HOP-62 NSCLC 8.96% | NCI-H460 lung 4.33% | HOP-92 NSCLC 3.41% | 786-0 renal -1.95% | K-562 leukemia 7.56% | SF-268 CNS 5.78% | SF-539 CNS 7.3% | M14 melanoma -12.8%
inactive: NCI-H23 lung 21.2% | NCI-H322M lung 32.7% | NCI-H522 lung 13.9% | COLO 205 colon 14.5% | DU-145 prostate 16.4% | MALME-3M melanoma 17.8% | MDA-MB-231 breast 35.7% | RXF 393 renal 32.5% | UACC-257 melanoma 16.3% | HCT-15 colon 32.6%
